Test results reported in PubChem BioAssay AID1159580 (chemical genetic matrix, 2015).
About 2,000 (36%) of roughly 5,500 compounds were called active. Not shown: some 18% with an inconclusive outcome. Rule as the data show it: active = normalized growth mostly below about 0.91 (no sharp cut-off); inconclusive = no clear call, values can overlap the other calls; inactive = mostly above about 0.92. The list shows a part of the results.

Test: chemical genetic growth profiling, strain panel (AID 1159580);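 also: tested at 20 µM; growth read once vehicle control cultures reached saturation at 30 °C; 1 = growth at the plate median or of vehicle wells; lower values mean less growth of the strain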
Conditions: S. cerevisiae deletion strains, growth OD

Measured: normalized growth

C=C1C2CC[C@@]3(C)[C@H](c4ccoc4)OC(=O)C[C@]13O[C@H]1CC(=O)C(C)(C)C(CC(=O)OC)[C@@]21C (some centres not stated)
inactive: locus YAL021C, strain ccr4, active compounds read low 1.01 | locus YAL026C, strain drs2, active compounds read low 0.981 | locus YAL030W, strain snc1, active compounds read low 0.983 | locus YBL061C, strain skt5, active compounds read low 0.981 | locus YBR009C, strain hhf1, active compounds read low 0.995 | locus YBR021W, strain FUR4, active compounds read low 1 | locus YBR023C, strain chs3, active compounds read low 0.977 | locus YBR171W, strain sec66, active compounds read low 0.953 | locus YBR229C, strain ROT2, active compounds read low 0.989 | locus YBR231C, strain swc5, active compounds read low 0.983 | locus YBR279W, strain paf1, active compounds read low 0.979 | locus YCL011C, strain gbp2, active compounds read low 0.962 | locus YCL016C, strain dcc1, active compounds read low 1.01 | locus YCL029C, strain bik1, active compounds read low 0.992 | locus YCL061C, strain MRC1, active compounds read low 0.987 | locus YCL069W, strain vba3, active compounds read low 0.964 | locus YCR088W, strain abp1, active compounds read low 0.964 | locus YDL005C, strain med2, active compounds read low 0.969 | locus YDL035C, strain GPR1, active compounds read low 0.984 | locus YDL040C, strain nat1, active compounds read low 0.966 | locus YDL074C, strain BRE1, active compounds read low 1.01 | locus YDL101C, strain DUN1, active compounds read low 1 | locus YDL185W, strain tfp1, active compounds read low 1.01 | locus YDL192W, strain arf1, active compounds read low 0.988 | locus YDR001C, strain nth1, active compounds read low 0.976 | locus YDR069C, strain doa4, active compounds read low 0.975 | locus YDR101C, strain arx1, active compounds read low 0.986 | locus YDR137W, strain rgp1, active compounds read low 0.922 | locus YDR159W, strain sac3, active compounds read low 0.948 | locus YDR162C, strain NBP2, active compounds read low 0.962 | locus YDR195W, strain ref2 0.978 | locus YDR297W, strain sur2, active compounds read low 0.983 | locus YDR318W, strain mcm21, active compounds read low 0.998 | locus YDR334W, strain swr1, active compounds read low 0.966 | locus YDR335W, strain msn5, active compounds read low 0.972 | locus YDR388W, active compounds read low 1.02 | locus YDR392W, strain spt3, active compounds read low 0.958 | locus YDR502C, strain sam2, active compounds read low 1.01 | locus YEL003W, strain gim4, active compounds read low 0.979 | locus YEL037C, strain rad23, active compounds read low 0.97 | locus YEL061C, strain CIN8 (second series), active compounds read low 0.966 | locus YER015W, strain faa2, active compounds read low 0.987 | locus YER016W, strain bim1, active compounds read low 0.975 | locus YER110C, active compounds read low 1.01 | locus YER111C, strain swi4, active compounds read low 0.978 | locus YER155C, strain BEM2 (second series), active compounds read low 0.991 | locus YER155C, strain BEM2, active compounds read low 1.01 | locus YER167W, strain BCK2, active compounds read low 0.984 | locus YFR010W, strain ubp6, active compounds read low 0.963 | locus YGL078C, strain dbp3, active compounds read low 1.02 | locus YGL086W, strain mad1, active compounds read low 1 | locus YGL167C, strain pmr1, active compounds read low 0.97 | locus YGL173C, strain kem1, active compounds read low 0.969 | locus YGL227W, strain vid30, active compounds read low 0.973 | locus YGL240W, strain doc1, active compounds read low 0.974 | locus YGL248W, strain PDE1, active compounds read low 0.998 | locus YGL253W, strain hxk2, active compounds read low 0.952 | locus YGR135W, strain pre9, active compounds read low 1.03 | locus YGR252W, strain gcn5, active compounds read low 1.01 | locus YHR013C, strain ard1, active compounds read low 0.974 | locus YHR027C, strain rpn1, active compounds read low 0.985 | locus YHR030C, strain SLT2, active compounds read low 0.996 | locus YHR079C, strain IRE1 (second series), active compounds read low 0.998 | locus YHR094C, strain hxt1, active compounds read low 1.01 | locus YHR129C, strain ARP1, active compounds read low 1.01 | locus YHR142W, strain chs7, active compounds read low 0.969 | locus YHR200W, strain rpn10, active compounds read low 1.01 | locus YIL066C, strain RNR3, active compounds read low 0.989 | locus YIL073C, strain SPO22, active compounds read low 1.04 | locus YIL125W, strain kgd1, active compounds read low 1 | locus YIR030C, strain dcg1, active compounds read low 1 | locus YJL092W, strain hpr5, active compounds read low 0.967 | locus YJL095W, strain BCK1 (second series), active compounds read low 0.991 | locus YJL095W, strain BCK1, active compounds read low 1.03 | locus YJL115W, strain asf1, active compounds read low 0.973 | locus YJL129C, strain trk1, active compounds read low 0.961 | locus YJL134W, strain LCB3, active compounds read low 1.01 | locus YJL154C, strain vps35, active compounds read low 0.973 | locus YJL164C, strain tpk1, active compounds read low 1 | locus YJL166W, strain qcr8, active compounds read low 0.977 | locus YJL168C, strain set2, active compounds read low 0.998 | locus YJL187C, strain SWE1 (second series), active compounds read low 1.01 | locus YJL187C, strain SWE1, active compounds read low 0.974 | locus YKL009W, strain mrt4, active compounds read low 0.968 | locus YKL068W, active compounds read low 1 | locus YKL085W, strain MDH1 (second series), active compounds read low 0.989 | locus YKL085W, strain MDH1, active compounds read low 0.989 | locus YKL160W, strain elf1, active compounds read low 1.01 | locus YKR001C, strain vps1, active compounds read low 1 | locus YKR026C, strain gcn3, active compounds read low 0.979 | locus YKR091W, strain srl3, active compounds read low 0.986 | locus YLL001W, strain dnm1, active compounds read low 1.01 | locus YLL026W, active compounds read low 0.981 | locus YLL041C, strain sdh2, active compounds read low 0.974 | locus YLR027C, strain aat2, active compounds read low 0.996 | locus YLR039C, strain RIC1, active compounds read low 0.794 | locus YLR058C, strain SHM2, active compounds read low 1 | locus YLR102C, strain apc9, active compounds read low 1 | locus YLR221C, strain rsa3, active compounds read low 0.957 | locus YLR258W, strain gsy2, active compounds read low 0.975 | locus YLR262C, strain YPT6 (second series), active compounds read low 0.923 | locus YLR262C, strain YPT6, active compounds read low 0.701 | locus YLR268W, strain sec22, active compounds read low 0.984 | locus YLR320W, strain mms22, active compounds read low 0.964 | locus YLR342W, strain FKS1 (second series), active compounds read low 1 | locus YLR342W, strain FKS1, active compounds read low 0.993 | locus YLR357W, strain rsc2, active compounds read low 0.991 | locus YLR370C, strain arc18, active compounds read low 0.955 | locus YLR371W, strain rom2, active compounds read low 1.01 | locus YLR384C, strain iki3, active compounds read low 0.964 | locus YLR418C, strain cdc73, active compounds read low 1.01 | locus YML016C, strain PPZ1, active compounds read low 0.995 | locus YML032C, strain rad52, active compounds read low 1.02 | locus YML120C, strain ndi1, active compounds read low 0.973 | locus YML124C, strain tub3, active compounds read low 1.01 | locus YMR058W, strain fet3, active compounds read low 0.983 | locus YMR078C, strain ctf18, active compounds read low 1.01 | locus YMR125W, strain sto1, active compounds read low 0.98 | locus YMR129W, active compounds read low 0.985 | locus YMR205C, strain PFK2, active compounds read low 1.03 | locus YMR223W, strain ubp8, active compounds read low 1 | locus YMR231W, strain pep5, active compounds read low 0.943 | locus YMR307W, strain GAS1, active compounds read low 0.998 | locus YNL067W, strain RPL9B, active compounds read low 1.02 | locus YNL071W, strain lat1, active compounds read low 0.982 | locus YNL128W, strain TEP1, active compounds read low 0.996 | locus YNL209W, strain ssb2, active compounds read low 0.978 | locus YNL233W, strain BNI4, active compounds read low 0.969 | locus YNL248C, strain rpa49, active compounds read low 0.986 | locus YNL250W, strain rad50, active compounds read low 1.02 | locus YNL271C, strain bni1, active compounds read low 1 | locus YNL298W, strain CLA4, active compounds read low 1.01 | locus YNL307C, strain MCK1, active compounds read low 1.01 | locus YNL322C, strain KRE1 (second series), active compounds read low 0.967 | locus YNR049C, strain mso1, active compounds read low 0.982 | locus YNR052C, strain pop2, active compounds read low 1.01 | locus YOL012C, strain htz1 0.839 | locus YOL147C, strain pex11, active compounds read low 1.01 | locus YOR001W, strain rrp6, active compounds read low 0.944 | locus YOR061W, strain CKA2, active compounds read low 0.993 | locus YOR069W, strain VPS5, active compounds read low 1 | locus YOR070C, strain gyp1, active compounds read low 1.01 | locus YOR080W, strain dia2, active compounds read low 0.957 | locus YOR083W, strain WHI5, active compounds read low 1.01 | locus YOR106W, strain vam3, active compounds read low 0.982 | locus YOR136W, strain idh2, active compounds read low 1 | locus YOR144C, strain elg1, active compounds read low 1.01 | locus YOR184W, strain ser1, active compounds read low 0.985 | locus YOR265W, strain rbl2, active compounds read low 1 | locus YOR270C, strain vph1, active compounds read low 0.957 | locus YOR290C, strain snf2, active compounds read low 0.97 | locus YOR316C, strain cot1, active compounds read low 1 | locus YPL051W, strain arl3, active compounds read low 0.995 | locus YPL078C, strain atp4, active compounds read low 1.01 | locus YPL106C, strain sse1, active compounds read low 0.978 | locus YPL240C, strain hsp82, active compounds read low 0.965 | locus YPL241C, strain CIN2, active compounds read low 0.998 | locus YPR119W, strain clb2, active compounds read low 1.01 | locus YPR141C, strain kar3, active compounds read low 0.997 | locus YPR163C, strain tif3, active compounds read low 1.01 | locus YPR167C, strain met16, active compounds read low 1 | strain wtn01, active compounds read low 0.987
